# Measured values taken from article PMC7862700, “An all-to-all approach to the identification of sequence-specific readers for epigenetic DNA modifications on cytosine”.
# Key:
# Assay in all cases: DAPPL (digital affinity profiling via proximity ligation, sequencing); 10 mM Tris-HCl pH 7.5, 50 mM NaCl, 1 mM DTT, 4% glycerol, room temperature, 30 min; GST-TFs on glutathione beads, 16-mer random dsDNA library, 0.1% formaldehyde crosslink after washing; high values mean tight binding
# [1] = target: T1, FLI1 (Homo sapiens, UniProt Q01543 1-452); conditions: protein: recombinant; tags: N-terminal GST; dsDNA, one strand shown
# T1 sequence: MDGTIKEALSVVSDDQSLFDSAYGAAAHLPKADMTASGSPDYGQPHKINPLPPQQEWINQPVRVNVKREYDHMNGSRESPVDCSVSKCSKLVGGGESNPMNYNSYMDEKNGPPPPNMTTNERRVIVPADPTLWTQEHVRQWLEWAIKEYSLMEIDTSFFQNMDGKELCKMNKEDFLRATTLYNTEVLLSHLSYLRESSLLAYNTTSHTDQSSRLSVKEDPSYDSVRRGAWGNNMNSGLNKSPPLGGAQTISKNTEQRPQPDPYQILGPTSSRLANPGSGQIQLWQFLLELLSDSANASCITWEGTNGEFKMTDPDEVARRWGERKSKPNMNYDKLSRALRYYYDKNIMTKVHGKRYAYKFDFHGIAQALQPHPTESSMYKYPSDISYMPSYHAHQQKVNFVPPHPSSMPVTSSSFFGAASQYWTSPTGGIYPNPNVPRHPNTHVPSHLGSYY
# Procedure, shortened: (§1)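 Human transcription factors were made in yeast as GST fusions, captured on glutathione beads and barcoded with DNA. With a tag-only sample included, the pool was incubated with 200 nmole of a random double-stranded 16-mer DNA library in Tris/NaCl/DTT/glycerol buffer at room temperature for 30 min, then crosslinked with 0.1% formaldehyde after washing, ligated by proximity, amplified and sequenced. For binding signal, each hexamer's read frequency for a factor is divided by its frequency for the tag-only sample.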
# [2] = target: T2, ELK1 (Homo sapiens, UniProt P19419 1-428); conditions: protein: recombinant; tags: N-terminal GST; dsDNA, one strand shown
# T2 sequence: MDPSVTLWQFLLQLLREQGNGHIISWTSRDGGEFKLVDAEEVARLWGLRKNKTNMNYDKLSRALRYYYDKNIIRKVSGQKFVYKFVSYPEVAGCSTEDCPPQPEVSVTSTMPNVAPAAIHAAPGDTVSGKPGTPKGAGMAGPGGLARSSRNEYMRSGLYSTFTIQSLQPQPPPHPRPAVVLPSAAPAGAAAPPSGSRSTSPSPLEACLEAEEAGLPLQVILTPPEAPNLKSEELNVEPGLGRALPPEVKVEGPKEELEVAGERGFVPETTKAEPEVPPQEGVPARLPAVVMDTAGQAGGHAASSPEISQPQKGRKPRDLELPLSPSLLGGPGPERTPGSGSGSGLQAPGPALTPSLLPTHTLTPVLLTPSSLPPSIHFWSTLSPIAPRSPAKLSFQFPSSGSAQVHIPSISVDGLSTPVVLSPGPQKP
# Procedure, shortened: as §1
# [3] = target: T3, GABPA (Homo sapiens, UniProt Q06546 1-454); conditions: protein: recombinant; tags: N-terminal GST; dsDNA, one strand shown
# T3 sequence: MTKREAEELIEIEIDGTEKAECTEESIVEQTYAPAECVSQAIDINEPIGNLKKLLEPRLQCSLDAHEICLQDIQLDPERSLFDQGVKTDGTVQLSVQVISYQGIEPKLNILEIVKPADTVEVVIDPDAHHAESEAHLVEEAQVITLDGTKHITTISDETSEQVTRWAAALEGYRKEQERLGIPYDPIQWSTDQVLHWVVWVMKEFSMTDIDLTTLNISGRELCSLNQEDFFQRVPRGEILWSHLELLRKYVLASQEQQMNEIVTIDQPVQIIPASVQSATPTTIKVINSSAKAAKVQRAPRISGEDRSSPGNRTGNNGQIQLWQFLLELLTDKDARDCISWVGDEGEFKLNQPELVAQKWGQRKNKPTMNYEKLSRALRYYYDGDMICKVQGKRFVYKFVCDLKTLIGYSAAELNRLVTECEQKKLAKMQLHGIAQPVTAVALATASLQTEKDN
# Procedure, shortened: as §1
# [4] = target: ELF1 (Homo sapiens, UniProt P32519 1-619); conditions: protein: recombinant; tags: N-terminal GST; dsDNA, one strand shown
# Procedure, shortened: as §1
# [5] = target: T4, EHF (Homo sapiens, UniProt Q9NZC4 1-300); conditions: protein: recombinant; tags: N-terminal GST; dsDNA, one strand shown
# T4 sequence: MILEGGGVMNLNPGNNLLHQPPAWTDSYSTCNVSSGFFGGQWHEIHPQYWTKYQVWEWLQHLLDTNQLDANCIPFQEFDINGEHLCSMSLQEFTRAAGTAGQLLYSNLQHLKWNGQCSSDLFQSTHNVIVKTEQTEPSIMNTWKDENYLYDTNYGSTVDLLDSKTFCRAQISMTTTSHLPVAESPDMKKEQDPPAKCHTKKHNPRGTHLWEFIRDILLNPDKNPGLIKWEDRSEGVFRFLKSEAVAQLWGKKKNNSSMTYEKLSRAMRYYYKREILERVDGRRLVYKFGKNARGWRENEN
# Procedure, shortened: as §1
# [6] = target: T5, ELK3 (Homo sapiens, UniProt P41970 1-407); conditions: protein: recombinant; tags: N-terminal GST; dsDNA, one strand shown
# T5 sequence: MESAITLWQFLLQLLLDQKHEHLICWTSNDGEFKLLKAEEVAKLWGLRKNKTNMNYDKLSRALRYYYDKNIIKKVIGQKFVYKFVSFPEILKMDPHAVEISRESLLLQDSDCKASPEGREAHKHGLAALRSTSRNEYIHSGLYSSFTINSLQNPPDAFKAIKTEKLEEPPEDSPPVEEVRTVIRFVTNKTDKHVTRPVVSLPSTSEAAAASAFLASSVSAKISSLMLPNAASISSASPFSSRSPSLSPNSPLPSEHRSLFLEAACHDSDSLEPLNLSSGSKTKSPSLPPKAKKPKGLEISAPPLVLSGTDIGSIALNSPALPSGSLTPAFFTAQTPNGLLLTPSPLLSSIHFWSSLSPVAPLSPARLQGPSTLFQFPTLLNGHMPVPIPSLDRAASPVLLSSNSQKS
# Procedure, shortened: as §1
# [7] = target: ETV5 (Homo sapiens, UniProt P41161 1-510); conditions: protein: recombinant; tags: N-terminal GST; dsDNA, one strand shown
# Procedure, shortened: as §1
# [8] = target: HSF1 (Homo sapiens, UniProt Q00613 1-529); conditions: protein: recombinant; tags: N-terminal GST; chain copies: 3; dsDNA, one strand shown
# Procedure, shortened: as §1
# [9] = target: T6, SPIC (Homo sapiens, UniProt Q8N5J4 1-248); conditions: protein: recombinant; tags: N-terminal GST; dsDNA, one strand shown
# T6 sequence: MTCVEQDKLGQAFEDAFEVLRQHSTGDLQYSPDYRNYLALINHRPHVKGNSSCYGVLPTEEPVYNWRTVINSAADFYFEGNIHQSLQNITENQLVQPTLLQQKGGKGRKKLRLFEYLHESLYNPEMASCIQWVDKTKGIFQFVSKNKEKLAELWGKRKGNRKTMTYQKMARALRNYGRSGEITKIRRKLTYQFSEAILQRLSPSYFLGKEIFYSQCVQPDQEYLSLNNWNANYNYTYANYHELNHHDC
# Procedure, shortened: as §1
# [10] = target: ELF4 (Homo sapiens, UniProt Q99607 1-663); conditions: protein: recombinant; tags: N-terminal GST; dsDNA, one strand shown
# Procedure, shortened: as §1
# [11] = target: T7, ELK4 (Homo sapiens, UniProt P28324-2 1-405); conditions: protein: recombinant; tags: N-terminal GST; dsDNA, one strand shown
# T7 sequence: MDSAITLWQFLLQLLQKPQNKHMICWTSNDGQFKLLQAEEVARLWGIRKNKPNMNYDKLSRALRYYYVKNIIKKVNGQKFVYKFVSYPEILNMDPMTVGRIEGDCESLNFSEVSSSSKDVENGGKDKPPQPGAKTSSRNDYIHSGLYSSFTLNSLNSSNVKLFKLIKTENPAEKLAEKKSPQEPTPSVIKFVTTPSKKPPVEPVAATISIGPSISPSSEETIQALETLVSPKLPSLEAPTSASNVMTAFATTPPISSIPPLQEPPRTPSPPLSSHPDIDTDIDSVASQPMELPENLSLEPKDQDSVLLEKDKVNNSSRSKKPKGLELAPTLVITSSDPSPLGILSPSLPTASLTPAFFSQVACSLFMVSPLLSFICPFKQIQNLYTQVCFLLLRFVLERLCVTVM
# Procedure, shortened: as §1
# [12] = target: T8, ELF3 (Homo sapiens, UniProt P78545 1-371); conditions: protein: recombinant; tags: N-terminal GST; dsDNA, one strand shown
# T8 sequence: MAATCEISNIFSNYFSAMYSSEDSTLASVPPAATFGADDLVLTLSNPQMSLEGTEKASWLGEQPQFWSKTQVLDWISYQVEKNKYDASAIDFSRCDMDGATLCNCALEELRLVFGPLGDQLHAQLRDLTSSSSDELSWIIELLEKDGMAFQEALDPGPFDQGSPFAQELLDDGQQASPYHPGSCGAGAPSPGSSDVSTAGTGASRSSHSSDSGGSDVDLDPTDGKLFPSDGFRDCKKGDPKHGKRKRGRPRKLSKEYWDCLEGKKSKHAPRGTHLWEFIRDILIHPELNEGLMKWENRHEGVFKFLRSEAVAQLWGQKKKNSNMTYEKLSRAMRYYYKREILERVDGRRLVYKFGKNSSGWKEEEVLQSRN
# Procedure, shortened: as §1
# [13] = target: CRX (Homo sapiens, UniProt O43186 1-299); conditions: protein: recombinant; tags: N-terminal GST; dsDNA, one strand shown
# Procedure, shortened: as §1
# [14] = target: ETV1 (Homo sapiens, UniProt P50549 1-477); conditions: protein: recombinant; tags: N-terminal GST; dsDNA, one strand shown
# Procedure, shortened: as §1
# ETV5, sequence (P41161 whole entry): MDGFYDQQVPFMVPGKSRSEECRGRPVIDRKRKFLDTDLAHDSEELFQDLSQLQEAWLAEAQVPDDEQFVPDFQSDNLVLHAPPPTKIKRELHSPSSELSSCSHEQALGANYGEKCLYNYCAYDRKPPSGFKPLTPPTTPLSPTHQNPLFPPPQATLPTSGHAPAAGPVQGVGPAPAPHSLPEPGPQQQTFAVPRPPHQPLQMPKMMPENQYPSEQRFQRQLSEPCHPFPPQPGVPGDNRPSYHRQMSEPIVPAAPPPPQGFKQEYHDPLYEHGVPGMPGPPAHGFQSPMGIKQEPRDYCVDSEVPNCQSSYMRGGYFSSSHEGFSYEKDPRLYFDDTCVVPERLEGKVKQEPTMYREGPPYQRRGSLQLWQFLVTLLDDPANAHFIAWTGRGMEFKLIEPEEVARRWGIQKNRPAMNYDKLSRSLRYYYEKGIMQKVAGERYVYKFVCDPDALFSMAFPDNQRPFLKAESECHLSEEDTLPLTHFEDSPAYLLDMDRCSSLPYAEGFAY
# ELF4, sequence (Q99607 whole entry): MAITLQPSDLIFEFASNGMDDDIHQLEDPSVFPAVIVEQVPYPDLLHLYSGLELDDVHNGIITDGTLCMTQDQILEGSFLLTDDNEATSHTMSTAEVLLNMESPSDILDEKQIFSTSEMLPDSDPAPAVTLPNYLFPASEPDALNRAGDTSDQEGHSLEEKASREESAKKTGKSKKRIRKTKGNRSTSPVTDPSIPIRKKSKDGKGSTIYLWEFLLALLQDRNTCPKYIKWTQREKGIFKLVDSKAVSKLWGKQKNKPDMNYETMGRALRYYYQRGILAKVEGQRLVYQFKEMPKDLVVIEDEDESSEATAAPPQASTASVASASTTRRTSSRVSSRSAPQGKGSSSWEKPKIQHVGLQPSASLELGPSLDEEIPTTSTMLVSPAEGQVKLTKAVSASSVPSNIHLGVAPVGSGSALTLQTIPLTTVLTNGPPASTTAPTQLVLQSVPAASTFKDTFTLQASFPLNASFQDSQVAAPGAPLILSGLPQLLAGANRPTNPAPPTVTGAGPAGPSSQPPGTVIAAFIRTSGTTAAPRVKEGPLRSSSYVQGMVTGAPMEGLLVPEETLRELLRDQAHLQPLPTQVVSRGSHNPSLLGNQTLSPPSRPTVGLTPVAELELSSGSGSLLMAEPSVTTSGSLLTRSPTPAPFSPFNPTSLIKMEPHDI
# HSF1, sequence (Q00613 whole entry): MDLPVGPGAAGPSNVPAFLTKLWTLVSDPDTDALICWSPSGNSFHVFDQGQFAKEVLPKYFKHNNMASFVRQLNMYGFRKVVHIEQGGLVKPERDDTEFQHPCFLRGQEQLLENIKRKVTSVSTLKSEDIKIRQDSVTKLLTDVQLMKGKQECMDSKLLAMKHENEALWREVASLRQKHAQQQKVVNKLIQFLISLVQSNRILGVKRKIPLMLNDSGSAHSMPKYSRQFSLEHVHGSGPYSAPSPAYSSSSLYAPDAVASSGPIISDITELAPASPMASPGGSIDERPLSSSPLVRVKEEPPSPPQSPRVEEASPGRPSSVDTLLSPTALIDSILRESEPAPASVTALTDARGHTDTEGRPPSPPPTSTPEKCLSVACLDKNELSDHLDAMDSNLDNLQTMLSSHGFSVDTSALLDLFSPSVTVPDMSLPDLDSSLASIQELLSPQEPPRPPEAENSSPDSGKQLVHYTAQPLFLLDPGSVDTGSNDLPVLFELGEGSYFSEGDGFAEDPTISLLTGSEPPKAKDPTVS
# ELF1, sequence (P32519 whole entry): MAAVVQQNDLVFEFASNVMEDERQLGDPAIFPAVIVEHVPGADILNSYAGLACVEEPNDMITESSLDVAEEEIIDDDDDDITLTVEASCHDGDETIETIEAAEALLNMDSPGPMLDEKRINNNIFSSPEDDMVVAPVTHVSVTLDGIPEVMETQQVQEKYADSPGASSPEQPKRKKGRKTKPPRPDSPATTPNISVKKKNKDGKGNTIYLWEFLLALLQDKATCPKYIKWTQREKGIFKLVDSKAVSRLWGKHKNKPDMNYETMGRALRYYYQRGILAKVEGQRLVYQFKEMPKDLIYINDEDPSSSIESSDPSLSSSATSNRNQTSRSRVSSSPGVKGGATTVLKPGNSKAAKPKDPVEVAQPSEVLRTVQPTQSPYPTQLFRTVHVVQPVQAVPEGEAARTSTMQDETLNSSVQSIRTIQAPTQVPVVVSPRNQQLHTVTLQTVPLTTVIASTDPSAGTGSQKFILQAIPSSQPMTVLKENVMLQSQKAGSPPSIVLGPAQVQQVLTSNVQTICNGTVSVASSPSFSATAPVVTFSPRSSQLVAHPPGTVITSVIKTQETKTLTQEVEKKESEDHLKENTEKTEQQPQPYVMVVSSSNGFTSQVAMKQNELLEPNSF
# ETV1, sequence (P50549 whole entry): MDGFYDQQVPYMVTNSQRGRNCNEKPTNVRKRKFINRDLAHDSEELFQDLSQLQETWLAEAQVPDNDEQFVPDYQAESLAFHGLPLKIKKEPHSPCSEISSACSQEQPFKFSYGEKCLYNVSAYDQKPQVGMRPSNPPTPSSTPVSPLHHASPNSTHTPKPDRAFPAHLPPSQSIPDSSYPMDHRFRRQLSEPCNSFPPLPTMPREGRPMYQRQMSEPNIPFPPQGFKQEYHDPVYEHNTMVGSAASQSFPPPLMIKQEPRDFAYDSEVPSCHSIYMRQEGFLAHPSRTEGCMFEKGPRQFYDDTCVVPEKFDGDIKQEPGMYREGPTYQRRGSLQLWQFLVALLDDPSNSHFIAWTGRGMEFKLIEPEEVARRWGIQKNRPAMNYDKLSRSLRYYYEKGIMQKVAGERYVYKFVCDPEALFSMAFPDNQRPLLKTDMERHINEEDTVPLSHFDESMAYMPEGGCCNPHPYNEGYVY
# CRX, sequence (O43186 whole entry): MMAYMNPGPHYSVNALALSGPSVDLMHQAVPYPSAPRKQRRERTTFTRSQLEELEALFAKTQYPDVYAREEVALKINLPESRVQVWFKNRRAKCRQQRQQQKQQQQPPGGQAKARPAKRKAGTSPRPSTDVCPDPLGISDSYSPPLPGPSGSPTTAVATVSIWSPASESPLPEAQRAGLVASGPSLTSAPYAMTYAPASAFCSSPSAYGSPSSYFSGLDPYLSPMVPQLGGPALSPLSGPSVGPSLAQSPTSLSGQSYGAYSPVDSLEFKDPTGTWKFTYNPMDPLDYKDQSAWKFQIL
sequence,measurement,setting,value
TAGCGA,binding signal,[1],"1.1 fold enrichment (6-mer frequency, TF over GST control)"
same,binding signal,[2],"1.01 fold enrichment (6-mer frequency, TF over GST control)"
same,binding signal,[3],"1.18 fold enrichment (6-mer frequency, TF over GST control)"
same,binding signal,[4],"1.03 fold enrichment (6-mer frequency, TF over GST control)"
same,binding signal,[5],"1.03 fold enrichment (6-mer frequency, TF over GST control)"
same,binding signal,[6],"1.08 fold enrichment (6-mer frequency, TF over GST control)"
same,binding signal,[7],"1.08 fold enrichment (6-mer frequency, TF over GST control)"
same,binding signal,[8],"1.22 fold enrichment (6-mer frequency, TF over GST control)"
same,binding signal,[9],"1.08 fold enrichment (6-mer frequency, TF over GST control)"
same,binding signal,[10],"1.04 fold enrichment (6-mer frequency, TF over GST control)"
same,binding signal,[11],"1.05 fold enrichment (6-mer frequency, TF over GST control)"
same,binding signal,[12],"1.2 fold enrichment (6-mer frequency, TF over GST control)"
same,binding signal,[13],"1.24 fold enrichment (6-mer frequency, TF over GST control)"
same,binding signal,[14],"1.07 fold enrichment (6-mer frequency, TF over GST control)"
